An excerpt weighted towards active compounds, which were near 2.4% of everything screened.
D2 antag: antagonists of human D2 dopamine receptor | P14416 | HEK293 TREx D2 cells, calcium flux, dopamine EC80 | inhibition, % at 10 µM | 2% of 340,000 active; in the data active = inhibition above about 30%; inactive = below that, where a call was filed
Target sequence (P14416 whole entry, looked up): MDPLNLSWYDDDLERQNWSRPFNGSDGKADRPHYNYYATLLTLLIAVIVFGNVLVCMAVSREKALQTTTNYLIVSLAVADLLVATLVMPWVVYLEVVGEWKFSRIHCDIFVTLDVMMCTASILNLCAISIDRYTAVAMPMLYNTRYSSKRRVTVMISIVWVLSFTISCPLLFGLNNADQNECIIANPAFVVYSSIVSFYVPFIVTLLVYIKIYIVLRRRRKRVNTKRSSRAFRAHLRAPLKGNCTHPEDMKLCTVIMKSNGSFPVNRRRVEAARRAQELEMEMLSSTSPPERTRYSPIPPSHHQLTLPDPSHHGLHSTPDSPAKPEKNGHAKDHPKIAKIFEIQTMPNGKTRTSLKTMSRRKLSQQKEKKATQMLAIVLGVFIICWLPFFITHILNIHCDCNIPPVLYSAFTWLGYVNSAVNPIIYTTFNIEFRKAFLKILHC
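Overnight-induced (tetracycline, 30 C) HEK293 T-REx cells carrying force-coupled D2 receive a no-wash calcium dye, then compound, then EC80 dopamine at 180 s; signals are read kinetically throughout.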
D2 ag-1: activates the human D2 dopamine receptor. P14416. AID 485358. HEK293 T-REx D2 cells, calcium flux agonist mode. activation, % at 2 µM. 0.53% of 340,000 active;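 active = activation over 3 SD above normal in the single-dose calcium agonist read, cut at about 30% in these data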
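Calcium-flux readout, 1 cycle/sec over 180 s following compound pin transfer, in inducible HEK293 Trex D2 cells (force-coupled); dopamine controls included. Positive calcium responses during this window marked compounds as potential agonists.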
D2 PAM-1: positive allosteric modulators of human D2 dopamine receptor; P14416; HEK293 T-REx D2, calcium flux, EC20 dopamine potentiation; potentiation, % at 10 µM; 0.34% of 340,000 active; AID 485347;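 active = potentiation over 3 SD above the plate norm, cut at about 30% in these data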
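Potentiation of an EC20 dopamine calcium response is measured in a force-coupled, tetracycline-inducible Hek293 Trex D2 line. Compound-only kinetic reads over 180 s flag agonists before dopamine addition.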
D2 PAM-2: potentiates the human D2 dopamine receptor allosterically; P14416; DiscoveRx D2 beta-arrestin cells, luminescence, 90 min; 100% = 57 uM dopamine signal; potentiation, % (concentration not given with the values); 0.23% of 360,000 active; AID 624464; in the data active = potentiation above about 50%
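D2 cells co-treated with compound plus 50 nM dopamine (EC20) for 90 min at 37 deg C to detect potentiation. Beta-arrestin recruitment was read as enzyme-fragment luminescence after 1 h at ambient temperature. Full response was set by 57 uM dopamine.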
D2 ag-2: activates the human D2 dopamine receptor; P14416; DiscoveRx PathHunter D2 beta-arrestin, luminescence, 90 min; 100% = 57 uM dopamine signal; activation, % (test concentration not listed); 0.084% of 360,000 active; AID 624465; in the data active = activation above about 40%
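DiscoveRx PathHunter D2 beta-arrestin cells (2,100/well) attached overnight, then compound-stimulated 90 min at 37 C in HBSS/10 mM HEPES/0.1% Tween-20 buffer; beta-galactosidase complementation read by luminescence after 1 h at ambient temperature. Dopamine 57 uM final (EC100) as control.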
Each line names hits and unclear results; the compound was inactive in the other large screens.

COc1ccc(C2=NN(C(=O)CSc3ncccn3)C(c3ccc(OC)cc3)C2)cc1 (stereo unspecified)	none
COc1ccc(C(C)(C)C)cc1NC(=O)c1c(C)noc1C	none
Cc1ccc(C)n1-c1nnc(N2CCCC(C(=O)NCc3ccc(F)cc3)C2)s1 (stereo unspecified)	none (no result: D2 antag, D2 PAM-1, D2 PAM-2, D2 ag-2)
COc1ccc2sc(N(Cc3cccnc3)C(=O)C3COc4ccccc4O3)nc2c1 (stereo unspecified)	none (no result: D2 antag, D2 PAM-2, D2 ag-2)
CC(C)Oc1ccc(CNC(=O)Cn2nc(N3CCN(c4ccccc4)CC3)ccc2=O)cc1	none (no result: D2 antag, D2 PAM-2, D2 ag-2)
c1ccc(N2CCN(c3cnccn3)CC2)nc1	none
CN(C(=O)c1ccccc1C(=O)OCC(=O)c1ccccc1)c1ccccc1	none (no result: D2 antag, D2 ag-1, D2 PAM-1)
N/C(Cc1cccc2ccccc12)=N\OC(=O)c1ccccc1F	D2 PAM-2 60.9, D2 ag-2 inconclusive
Cc1ccc(CNC(=O)CCc2c(C)nc3c4c(C)cc(C)nc4nn3c2C)cc1	none (no result: D2 antag, D2 PAM-2, D2 ag-2)
O=C(NCc1ccc(F)cc1Cl)c1ccc(CSCc2ccccc2Cl)o1	none (no result: D2 antag, D2 PAM-2, D2 ag-2)
Cc1ccc(C(=O)NC(=S)Nc2ccc(Oc3ccc(Cl)cc3)cc2)cc1	D2 PAM-1 37
Cc1ccc(C)c(NC(=O)Cn2cc(S(=O)(=O)N3CCCC3)c(S(=O)(=O)N3CCCC3)c2)c1	none (no result: D2 antag, D2 ag-1, D2 PAM-2, D2 ag-2)
COc1ccccc1CNC(=O)C1CCN(C2=NS(=O)(=O)C(c3ccc(C)c(C)c3)=C2C)CC1	none (no result: D2 antag, D2 PAM-2, D2 ag-2)
CCOC(=O)c1cc(S(=O)(=O)NCc2ccc(Cl)cc2)[nH]n1	none (no result: D2 antag, D2 PAM-2, D2 ag-2)
Cc1c(C(=O)N2CCCC2)sc(NC(=O)c2ccc(Cl)cc2)c1C#N	D2 antag 91
O=C(Nc1ccc(OCc2cc(=O)n3ccccc3n2)cc1)c1ccccc1Cl	none (no result: D2 antag, D2 PAM-2, D2 ag-2)
Clc1ccc(OCCN2CCCCC2)c(Cl)c1	D2 antag 72
CCc1ccccc1NC(=O)c1sc(-n2nc(C)c(Cc3ccccc3)c2C)nc1C	none (no result: D2 antag, D2 PAM-2, D2 ag-2)
Cc1c(C(=O)N(Cc2ccc(N(C)C)cc2)CC2CCCO2)oc2ccc(Br)cc12 (stereo unspecified)	none (no result: D2 antag, D2 PAM-2, D2 ag-2)
Cc1ccc(S(=O)(=O)N(C)C)cc1NC(=O)Nc1ccccc1	D2 antag 84
O=C(NC(=S)NC1CCN(Cc2ccccc2)CC1)c1ccc(F)cc1	none
Cc1cc(C(=O)NCC2CCCCC2)ccc1[N+](=O)[O-]	none (no result: D2 PAM-1)
COCC(=O)Nc1ccc(OC)c(Cl)c1	D2 antag 37
CCOC(=O)c1c(S(=O)(=O)N2CCCC(C(=O)N3CCN(c4cccc(C)c4C)CC3)C2)c(C)n(C)c1C (stereo unspecified)	none (no result: D2 antag, D2 PAM-2, D2 ag-2)
O=C(NC(Nc1nc2ccc([N+](=O)[O-])cc2s1)(C(F)(F)F)C(F)(F)F)c1ccccc1Cl	none
CCN(CC)CCn1c(NC(=O)c2ccc(C(F)(F)F)cc2)nc2ccccc21	D2 antag 88
COC(=O)c1ccc(NC(=O)CSc2ccc(-c3sc(-c4ccccc4)nc3C)nn2)cc1	none (no result: D2 antag, D2 PAM-2, D2 ag-2)
O=c1c2cc(N3CCOCC3)ccc2[nH]c(=S)n1CCCN1CCN(c2ccccc2F)CC1	D2 antag 84, D2 ag-1 70 (no result: D2 PAM-2, D2 ag-2)
O=C(O)CCc1ccc(-c2cccs2)n1CCC(=O)O	none
NC1=NC[C@H](Cc2ccc(O)cc2)N1CCc1cccc(F)c1	D2 antag 39
Cc1cccc(CSc2cn(CC(=O)N3CCOCC3)c3ccccc23)c1	D2 antag 35
CCc1cccc(NC(=O)C2CCN(S(=O)(=O)c3ccc4c(c3)NC(=O)CO4)CC2)c1	D2 antag 30
COC(=O)CN1C(c2ccc(Cl)cc2)=Nc2ccc(Cl)cc2C1c1ccccc1 (stereo unspecified)	D2 antag 48.9
Cc1cc(S(=O)(=O)C(CNC(=O)COc2ccc(Cl)cc2)c2cccs2)ccc1F (stereo unspecified)	none (no result: D2 antag, D2 PAM-2, D2 ag-2)
CC(C)CCNC(=O)CN1C(=O)CSc2ccc(S(=O)(=O)N3CCC(C)CC3)cc21	none (no result: D2 antag, D2 PAM-2, D2 ag-2)
FC(F)(F)c1ccccc1NC(=S)NC1CCN(Cc2ccccc2)CC1	D2 antag 115.4
Cc1cc2c(cc1[N+](=O)[O-])NC(CNC(C)C)CC2 (stereo unspecified)	D2 antag 65
COC(=O)CCC(=O)N1CCCC(C(=O)c2cc(F)ccc2F)C1 (stereo unspecified)	none
N#CC1=C(N)N2C(=C(C#N)C1c1cccc(Br)c1)Nc1ccccc12 (stereo unspecified)	D2 antag 39
CCOC(=O)C1CCN(C(=O)Cc2c(F)cccc2Cl)CC1	D2 antag 30.8
CCOc1ccc(N(C)C(=O)c2oc(=O)c3ccccc3c2-c2ccccc2)cc1	none (no result: D2 antag, D2 PAM-1, D2 PAM-2, D2 ag-2)
CN(CC(=O)Nc1cccc(S(=O)(=O)N2CCCCC2)c1)Cc1ccc(F)cc1	D2 antag 32
COc1ccccc1C(O)P(=O)(OC(C)C)c1ccc(N(C)C)cc1 (stereo unspecified)	D2 antag 31
COc1ccc(CC(=O)Nc2cc(S(=O)(=O)N3CCCCC3)ccc2C)cc1	D2 antag 31
O=C(O)COc1ccc2occ(C(=O)c3ccccc3)c2c1	D2 antag 38
COc1ccc(CCNC(=O)C(C)n2nc(C)c3sc4ccccc4c3c2=O)c(OC)c1 (stereo unspecified)	none (no result: D2 antag, D2 ag-1, D2 PAM-2, D2 ag-2)
O=C(C1CCN(c2nnc(-n3cccc3)s2)CC1)N1CCN(Cc2ccc3c(c2)OCO3)CC1	D2 antag 32, D2 ag-1 71
CCOc1ccc(NC(=O)C(=O)NCC(c2cccnc2)N2CCc3ccccc32)cc1 (stereo unspecified)	none (no result: D2 antag, D2 PAM-2, D2 ag-2)
CCCOc1ccc(CNC(=O)c2cc3ccccn3n2)cc1	none (no result: D2 antag, D2 PAM-2, D2 ag-2)
Cc1ccc(OCCN2CCN(c3nc(NCc4ccco4)c4ccccc4n3)CC2)cc1	D2 antag 38
CCC(=O)Oc1ccc(C(=O)Nc2c[nH]c(=O)[nH]c2=O)cc1	D2 antag 34.6
COc1cc(C(=O)Nc2c(C(=O)O)[nH]c3ccc(C)cc23)cc(OC)c1OC	D2 antag 34
COc1cc2c(cc1OC)CN(C(=O)Nc1ccccc1Cl)CC2	D2 antag 35
Cc1nc2nc(SCC(=O)NCCCN3CCCCCC3)nn2c(C)c1Cc1ccccc1	none
COc1ccc(NC(=O)c2ccccc2N(Cc2ccccc2)S(C)(=O)=O)cc1OC	D2 PAM-1 37
O=C(c1noc2c1CCCCC2)N1CCN(c2cccc(C(F)(F)F)c2)CC1	none (no result: D2 antag, D2 PAM-2, D2 ag-2)
CN(C(=O)CS(=O)(=O)Cc1ccccc1Cl)c1ccccc1	none
O=C(CN1C(=O)CCc2cc(S(=O)(=O)N3CCOCC3)ccc21)NCc1ccc(F)cc1	none (no result: D2 antag, D2 PAM-2, D2 ag-2)
Cc1cc(Br)ccc1NC(=O)c1ccc(NS(=O)(=O)c2c(C)noc2C)cc1	none (no result: D2 antag, D2 PAM-2, D2 ag-2)
CCOC(=O)C1(CCOc2ccccc2)CCN(Cc2ccc(-n3cccn3)cc2)CC1	D2 antag 35.2
Cc1cc(S(=O)(=O)n2ccnc2C(C)C)cc([N+](=O)[O-])c1C	none (no result: D2 antag, D2 PAM-2, D2 ag-2)
COc1ccc(-c2csc(C3=C(O)CN(Cc4ccc(Cl)cc4)C3=N)n2)cc1OC	D2 antag 73.5
CCN(CCCNC(=O)c1nn(-c2ccc(OC)cc2)c(=O)c2c1c1ccccc1n2C)c1ccccc1	none (no result: D2 antag, D2 PAM-2, D2 ag-2)
O=C(CC1SC(N2CCOCC2)=NC1=O)Nc1ccccc1Cl (stereo unspecified)	D2 antag 40
COc1ccc(-c2cc([N+](=O)[O-])ccc2OCC(=O)N(C)CC(=O)Nc2ccc(C)cc2)cc1	none
COc1ccc(Cl)cc1NC(=O)CSc1nnc2[nH]c(=O)cc(-c3ccccc3)n12	none (no result: D2 antag, D2 ag-1, D2 PAM-2, D2 ag-2)
O=C(NCCS(=O)(=O)N1CCN(c2ccccc2)CC1)C(c1ccccc1)c1ccccc1	none (no result: D2 antag, D2 PAM-2, D2 ag-2)
O=C(Nc1ccnn1C1CCN(Cc2ccccn2)CC1)c1cccc(F)c1	none
CCOC(=O)c1cc(-c2ccccc2)n(CCC(=O)NCCc2ccccc2)c1C	none (no result: D2 antag, D2 PAM-2, D2 ag-2)
